# Laboratory results as given in PubChem BioAssay (NCATS).
# Where “and” joins values, the source holds several entries; their conditions need not be identical. Equal entries are not always repeated. Inconclusive results are not listed. Unmarked numbers belong to inactive results. Calls of active or inactive are those of the source. Calls follow the shape of the dose curve; as a rule, active = well fitted cell-killing curve with a large enough effect; inconclusive = small, poorly fitted or top-dose-only effect; inactive = flat fitted curve, though single readings scatter.
# What was measured:
# [1] = Cellular viability qHTS for adrenocortical cancer (ACC) cell line SW-13 (AID 1963989); conditions: SW-13 ACC cells viability, CellTiter-Glo, 48 h; activity (max response): stronger effect = lower value; also: nearly all actives have a fitted effect of over 65% in size;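 as to activity (max response): cells grown in serum-free medium with ITS supplement; % is scaled to controls: 0 for no effect and ±100 for the full control effect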
# Outline: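 Luminescent ATP read-out (CellTiter-Glo, 20 min at room temperature) measured metabolically competent SW-13 cells after 48 h compound treatment. Final concentrations spanned up to 46 uM; bortezomib served as positive control.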
# [2] = Cellular viability qHTS for adrenocortical cancer (ACC) cell line NCI-H295R (AID 1963990); also: nearly all actives have a fitted effect of over 60% in size
# Outline: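 IC50 and maximal efficacy derive from four-parameter logistic modelling of titration curves, with reads scaled between DMSO-only wells (0%) and doxorubicin hydrochloride (100% inhibition). Compounds spanned up to 46 uM over 48 h.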
# Potency is read from the fitted curve at half-maximal effect.
Structure (SMILES),activity (max response) [1],Potency [2],Potency [1]
NC(=O)NC(=O)Cc1ccccc1,-0.635%,inactive,–
C=CC(=O)Nc1ccc(F)c(-c2ncnc3[nH]cc(C(=O)OCC)c23)c1,–,–,22.4 µM (active)
C=C1/C(=C/C=C2\CCCC3(C)[C@@H]([C@H](C)/C=C/C=C/C(O)(CC)CC)CC[C@@H]23)C[C@@H](O)C[C@@H]1O (stereo not given in full),-11%,–,–
CCS(=O)(=O)N1CCC(C(C)n2c(C)c(C(=O)NCc3c(OC)cc(C)[nH]c3=O)c3ccccc32)CC1 (stereo not given),-8.74%,inactive,–
Oc1ccc(Cl)cc1Sc1cc(Cl)ccc1O,–,4.11 µM (active),3.26 µM (active)
CCCc1c(OCCCCc2nn[nH]n2)ccc(C(C)=O)c1O,-4.43%,inactive,–
COc1cccc(-c2c(C)n(Cc3c(F)cccc3C(F)(F)F)c(=O)n(C[C@H](NCCCC(=O)O)c3ccccc3)c2=O)c1F,3.23% and 7.63%,inactive,–
Cc1ccc(C(C)C)cc2c(C)ccc1-2,0.775%,inactive,–
C=C1CCC[C@]2(C)C=C3OC(=O)C(C)=C3C[C@@H]12,-6.22%,inactive,–
NC(=O)NC1N=C([O][Al])NC1=O (stereo not given),-0.662%,inactive,–
CCN(CC)CCNC(=O)c1cc(Br)c(N)cc1OC,-8.12%,inactive,–
N#C[C@@H]1C[C@@H]2C[C@@H]2N1C(=O)[C@@H](N)C12CC3CC(CC(O)(C3)C1)C2,7.26%,inactive,–
C/C=C1\NC(=O)[C@H]2CSSCC/C=C\[C@H](CC(=O)N[C@H](C(C)C)C(=O)N2)OC(=O)[C@H](C(C)C)NC1=O,–,0.0631 µM (active),0.0126 µM (active)
CCCNC(=O)c1cn2ncnc(Nc3cc(C(=O)NC4CC4)ccc3C)c2c1C,7.33%,–,–
c1ccc(CNCCNCc2ccccc2)cc1,-0.207%,inactive,–
Oc1cccc(O)c1,6.94%,inactive,–
CCN(CC)c1ccc(C(=C2C=CC(=[N+](CC)CC)C=C2)c2cc(S(=O)(=O)O)ccc2S(=O)(=O)[O-])cc1,–,7.31 µM (active),8.2 µM (active)

Structure (SMILES),activity (max response) [1],Potency [2],Potency [1]
CC[C@H]1OC(=O)[C@H](C)C(=O)[C@H](C)[C@@H](O[C@H]2O[C@H](C)C[C@H](N(C)C)[C@H]2O)[C@](C)(OC)C[C@@H](C)C(=O)[C@H](C)[C@H]2N(CCCCn3cnc(-c4cccnc4)c3)C(=O)O[C@]12C,-18.8%,inactive,–
CCOC(=O)OC(C)OC(=O)[C@@H]1N2C(=O)[C@@H](NC(=O)[C@H](N)c3ccccc3)[C@H]2SC1(C)C (stereo not given in full),4.54%,inactive,–
CN(C)c1ccc(C(=C2C=CC(=[N+](C)C)C=C2)c2ccccc2)cc1,–,0.92 µM (active),0.82 µM (active)
CCN(CC)CCOc1ccc(C(O)(Cc2ccc(Cl)cc2)c2ccc(C)cc2)cc1 (stereo not given),–,16.4 µM (active),20.6 µM (active)
CC(C)[N+](C)(CCOC(=O)C1c2ccccc2Oc2ccccc21)C(C)C,-9.17%,inactive,–
CC(C)C[C@@H]1[C@H](c2ccccc2)OC(=O)N1CCCN1CCCCCC1,-14.7%,inactive,–
C[C@@H](O)[C@H](N)C(=O)O,12.2%,inactive,–
CC(C)(C)CC(C)(C)c1ccc(O)c(Cc2ccc(Cl)cc2Cl)c1,–,5.8 µM (active),16.4 µM (active)
O=C(O)Cn1c(=O)n(Cc2ccc(Br)cc2F)c(=O)c2ccc(Cl)cc21,14.5%,inactive,–
C/C(=C1\CCOC(=O)S1)N(C=O)Cc1cnc(C)nc1N,-4.19%,inactive,–
C[C@@]12CCC[C@H]1[C@@H]1CC[C@H]3C[C@@H](O)CC[C@]3(C)[C@H]1CC2,-0.85%,inactive,–
OC(CCCN1CCCCC1)(c1ccccc1)c1ccccc1,-5.81%,inactive,–
CC(C)Cc1ccc(C(C)C(=O)OCc2ccccn2)cc1 (stereo not given),14%,inactive,–
CCC(=O)O[C@]1(C(=O)CO)CC[C@H]2[C@@H]3CCC4=CC(=O)CC[C@]4(C)[C@H]3CC[C@@]21C,7.43%,inactive,–
Nc1ncnc(Nc2ccccc2)n1,3.3%,inactive,–
Cc1[nH]cnc1CN1CCc2c(c3ccccc3n2C)C1=O,6.95%,inactive,–
Cc1ccsc1C(=CCCN1CCC[C@@H](C(=O)O)C1)c1sccc1C,0.503% and 7.63%,inactive,–
